# Laboratory results published in the supplement of paper PMC8728848.
# About 410 targets per protein were measured; listed, in parts, are those with the strongest signals and a random draw of the rest.
# B1: TIM1 (protein)
# chain: ADGIQSVKVGGEAGPSVTLPCHYSGAVTSMCWNRGSCSLFTCQNGIVWTNGTHVTYRKDTRYKLLGDLSRRDVSLTIENTAVSDSGVYCCRVEHRGWFNDMKITVSLEIVPPHHHHHH
# Legend:
# Assay in all cases: glycan array binding signal (z-score within array); higher = stronger binding
# Conditions in all cases: glycan notation: IUPAC condensed, linker removed
# [1] = molecular target: GalNAc(b1-3)GlcNAc
# Outline: (§1)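 Columns mapping to the same glycan were averaged after glycan names were converted to IUPAC-condensed notation. The data come from 3228 arrays in the Consortium for Functional Glycomics database, limited to those with an available protein sequence. Binding is reported as a within-array Z-score averaged across arrays of one protein sequence and across linkers.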
# [2] = molecular target: GalNAc6S(b1-4)GlcNAc
# Outline: as §1
# [3] = molecular target: Glc(a1-6)Glc(a1-6)Glc
# Outline: as §1
# [4] = molecular target: GlcNAc(a1-4)Gal(b1-4)GalNAc
# Outline: as §1
# [5] = molecular target: GlcNAc(a1-4)Gal(b1-4)GlcNAc(b1-3)Gal(b1-4)GlcNAc
# Outline: as §1
# [6] = molecular target: GlcNAc(a1-4)Gal(b1-4)GlcNAc(b1-3)Gal(b1-4)[Fuc(a1-3)]GlcNAc(b1-3)Gal(b1-4)[Fuc(a1-3)]GlcNAc
# Outline: as §1
# [7] = molecular target: GlcNAc(b1-3)Gal(b1-4)GlcNAc(b1-2)[GlcNAc(b1-3)Gal(b1-4)GlcNAc(b1-6)]Man(a1-6)[GlcNAc(b1-3)Gal(b1-4)GlcNAc(b1-2)Man(a1-3)]Man(b1-4)GlcNAc(b1-4)GlcNAc
# Outline: as §1
# [8] = molecular target: GlcNAc(b1-3)Gal(b1-4)GlcNAc(b1-3)Gal(b1-4)GlcNAc(b1-2)Man(a1-3)[GlcNAc(b1-3)Gal(b1-4)GlcNAc(b1-3)Gal(b1-4)GlcNAc(b1-2)Man(a1-6)]Man(b1-4)GlcNAc(b1-4)GlcNAc
# Outline: as §1
# [9] = molecular target: GlcNAc(b1-3)Gal(b1-4)GlcNAc(b1-3)Gal(b1-4)GlcNAc(b1-2)[GlcNAc(b1-3)Gal(b1-4)GlcNAc(b1-3)Gal(b1-4)GlcNAc(b1-6)]Man(a1-6)[GlcNAc(b1-3)Gal(b1-4)GlcNAc(b1-3)Gal(b1-4)GlcNAc(b1-2)Man(a1-3)]Man(b1-4)GlcNAc(b1-4)[Fuc(a1-6)]GlcNAc
# Outline: as §1
# [10] = molecular target: GlcNAc(b1-3)Gal(b1-4)GlcNAc(b1-3)Gal(b1-4)GlcNAc(b1-3)Gal(b1-4)GlcNAc(b1-2)[GlcNAc(b1-3)Gal(b1-4)GlcNAc(b1-3)Gal(b1-4)GlcNAc(b1-3)Gal(b1-4)GlcNAc(b1-6)]Man(a1-6)[GlcNAc(b1-3)Gal(b1-4)GlcNAc(b1-3)Gal(b1-4)GlcNAc(b1-3)Gal(b1-4)GlcNAc(b1-2)Man(a1-3)]Man(b1-4)GlcNAc(b1-4)[Fuc(a1-6)]GlcNAc
# Outline: as §1
# [11] = molecular target: GlcNAc6S(b1-3)Gal(b1-4)GlcNAc
# Outline: as §1
# [12] = molecular target: Kdn(a2-3)Gal(b1-3)GalNAc
# Outline: as §1
# [13] = molecular target: Man(a1-2)Man(a1-3)[Man(a1-2)Man(a1-6)]Man
# Outline: as §1
# [14] = molecular target: Neu5Ac(a2-3)Gal(b1-4)Glc
# Outline: as §1
# [15] = molecular target: Neu5Ac(a2-3)Gal(b1-4)GlcNAc(b1-2)Man(a1-3)[Neu5Ac(a2-3)Gal(b1-4)GlcNAc(b1-2)Man(a1-6)]Man(b1-4)GlcNAc(b1-4)[Fuc(a1-6)]GlcNAc
# Outline: as §1
# [16] = molecular target: Neu5Ac(a2-3)Gal(b1-4)GlcNAc(b1-2)[Neu5Ac(a2-3)Gal(b1-4)GlcNAc(b1-4)]Man(a1-3)[GlcNAc(b1-4)][Neu5Ac(a2-3)Gal(b1-4)GlcNAc(b1-2)[Neu5Ac(a2-3)Gal(b1-4)GlcNAc(b1-6)]Man(a1-6)]Man(b1-4)GlcNAc(b1-4)GlcNAc
# Outline: as §1
# [17] = molecular target: Neu5Ac(a2-3)Gal(b1-4)GlcNAc(b1-3)Gal(b1-4)GlcNAc(b1-3)Gal(b1-4)GlcNAc(b1-2)Man(a1-3)[Neu5Ac(a2-3)Gal(b1-4)GlcNAc(b1-3)Gal(b1-4)GlcNAc(b1-3)Gal(b1-4)GlcNAc(b1-2)Man(a1-6)]GalNAc
# Outline: as §1
# [18] = molecular target: Neu5Ac(a2-3)Gal(b1-4)GlcNAc(b1-6)GalNAc
# Outline: as §1
# [19] = molecular target: Neu5Ac(a2-3)Gal(b1-4)GlcNAc6S
# Outline: as §1
# [20] = molecular target: Neu5Ac(a2-3)Gal(b1-4)[Fuc(a1-3)]GlcNAc(b1-2)Man
# Outline: as §1
# [21] = molecular target: Neu5Ac(a2-6)Gal(b1-4)GlcNAc(b1-3)Gal(b1-4)GlcNAc(b1-2)Man(a1-3)[Neu5Ac(a2-6)Gal(b1-4)GlcNAc(b1-3)Gal(b1-4)GlcNAc(b1-2)Man(a1-6)]GalNAc
# Outline: as §1
# [22] = molecular target: Neu5Ac(a2-6)Gal(b1-4)GlcNAc(b1-3)Gal(b1-4)GlcNAc(b1-3)Gal(b1-4)GlcNAc(b1-2)Man(a1-3)[Neu5Ac(a2-6)Gal(b1-4)GlcNAc(b1-3)Gal(b1-4)GlcNAc(b1-3)Gal(b1-4)GlcNAc(b1-2)Man(a1-6)]GalNAc
# Outline: as §1
# [23] = molecular target: Neu5Ac(a2-6)Gal(b1-4)GlcNAc(b1-6)[Gal(b1-3)]GalNAc
# Outline: as §1
# [24] = molecular target: Neu5Ac(a2-8)Neu5Ac(a2-3)[GalNAc(b1-4)]Gal(b1-4)Glc
# Outline: as §1
# [25] = molecular target: Neu5Ac(a2-8)Neu5Ac(a2-8)Neu5Ac(a2-3)Gal(b1-4)Glc
# Outline: as §1
# [26] = molecular target: Neu5Gc(a2-8)Neu5Ac(a2-3)Gal(b1-4)GlcNAc
# Outline: as §1
binder,measurement,setting,value
B1,glycan array binding signal (z-score),[1],-0.188
same,glycan array binding signal (z-score),[2],-0.269
same,glycan array binding signal (z-score),[3],-0.212
same,glycan array binding signal (z-score),[4],0.413
same,glycan array binding signal (z-score),[5],-0.125
same,glycan array binding signal (z-score),[6],2.32
same,glycan array binding signal (z-score),[7],1.97
same,glycan array binding signal (z-score),[8],5.59
same,glycan array binding signal (z-score),[9],1.97
same,glycan array binding signal (z-score),[10],1.02
same,glycan array binding signal (z-score),[11],-0.142
same,glycan array binding signal (z-score),[12],0.111
same,glycan array binding signal (z-score),[13],-0.292
same,glycan array binding signal (z-score),[14],0.916
same,glycan array binding signal (z-score),[15],-0.132
same,glycan array binding signal (z-score),[16],-0.288
same,glycan array binding signal (z-score),[17],4.84
same,glycan array binding signal (z-score),[18],-0.189
same,glycan array binding signal (z-score),[19],-0.181
same,glycan array binding signal (z-score),[20],-0.204
same,glycan array binding signal (z-score),[21],1.3
same,glycan array binding signal (z-score),[22],5.74
same,glycan array binding signal (z-score),[23],-0.075
same,glycan array binding signal (z-score),[24],-0.183
same,glycan array binding signal (z-score),[25],-0.195
same,glycan array binding signal (z-score),[26],-0.137
